# From the supplement of paper PMC3334620
# In all, about 33,000 sequences were measured (“E-score (-0.5 to 0.5)”: median about -0.041, highest 2% from about 0.37 on). The full list was thinned out, with the highest values kept by preference.
# Target: T1, Ecm22 (UniProt Q05958)
# T1 sequence: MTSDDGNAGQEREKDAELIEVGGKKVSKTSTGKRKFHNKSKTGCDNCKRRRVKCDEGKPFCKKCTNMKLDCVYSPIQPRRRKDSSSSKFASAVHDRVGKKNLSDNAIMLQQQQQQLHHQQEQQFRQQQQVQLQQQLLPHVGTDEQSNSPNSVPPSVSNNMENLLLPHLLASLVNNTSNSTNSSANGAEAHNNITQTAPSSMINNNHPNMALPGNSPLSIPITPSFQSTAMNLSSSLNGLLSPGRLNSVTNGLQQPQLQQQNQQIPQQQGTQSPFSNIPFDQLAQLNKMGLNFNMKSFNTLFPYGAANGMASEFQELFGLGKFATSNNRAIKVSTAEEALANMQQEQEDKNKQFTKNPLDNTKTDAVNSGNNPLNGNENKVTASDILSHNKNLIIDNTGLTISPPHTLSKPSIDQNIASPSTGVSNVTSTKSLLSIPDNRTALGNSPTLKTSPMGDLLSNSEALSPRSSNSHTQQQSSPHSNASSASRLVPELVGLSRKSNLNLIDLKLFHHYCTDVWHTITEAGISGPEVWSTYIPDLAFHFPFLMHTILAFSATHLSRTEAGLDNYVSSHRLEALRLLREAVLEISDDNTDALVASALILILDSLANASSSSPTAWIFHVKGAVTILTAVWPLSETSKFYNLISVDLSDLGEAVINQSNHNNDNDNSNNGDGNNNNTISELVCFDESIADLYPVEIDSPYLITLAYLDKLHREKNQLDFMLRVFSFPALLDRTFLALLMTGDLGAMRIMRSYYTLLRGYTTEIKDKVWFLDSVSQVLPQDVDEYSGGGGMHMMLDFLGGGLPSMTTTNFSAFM
# Experiment: PBM E-score (8-mer binding enrichment) (E-score (-0.5 to 0.5)); higher = stronger / more preferred TF binding
# Details: protein concentration: 200 nM; construct: GST-full length
# How it was run: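 Masliner-normalised scans of fluorescent anti-GST signal were the basis for scoring. That signal came from GST-tagged yeast transcription factors applied at about 100-200 nM to double-stranded universal all-10-mer Agilent arrays on fresh or once-stripped slides. Each ungapped eight-base word, pooled with its reverse complement, received an E-score from the Universal PBM Analysis Suite.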
row,Sequence,PBM E-score
1,ACGCTGCA,-0.0508
2,AGTAAAGA,-0.225
3,CCGAGGCA,0.0444
4,GGATCGGA,0.159
5,ACTTTGTG,0.118
6,ACGACGCT,0.38
7,ACCGTATC,0.346
8,AGAGGGAC,-0.0884
9,AGATACGG,0.28
10,GAGAGGGA,-0.212
11,CCGTTTAA,0.441
12,AGACGACA,0.0702
13,GGCTAGTA,-0.00889
14,ATCCCAGC,-0.0508
15,CGATCGAA,0.164
16,GATACGAC,0.464
17,GGAGTAAA,0.0078
18,ACTCGTTG,0.274
19,CTTTATAC,0.23
20,CAGAGTCA,-0.226
21,CTACGGAA,0.0649
22,GGTACAAC,0.0714

row,Sequence,PBM E-score
1,AGGAAGGG,-0.211
2,CCACAAGA,-0.185
3,AGCTACGG,0.112
4,ACGCATCA,0.0479
5,CACGTTAA,0.00208
6,CTACGGGC,-0.0464
7,CAGGAAGG,-0.357
8,ATCTGCGG,-0.00985
9,GTAACCTA,0.00094
10,CGTACCAA,0.444
11,ACTAAACA,-0.273
12,ATCGTACA,0.465
13,ACTGCTAC,0.00971
14,AGAGGAAG,-0.167
15,AAACGGCT,0.259
16,GCCGTAAA,0.366
17,CACGAATC,0.0959
18,AACGAAGC,0.437
19,AGACGAAA,0.194
20,GTTTACTA,0.182
21,AGGGAACA,-0.166
22,AGCCTGCG,-0.17

row,Sequence,PBM E-score
1,CAAAGCCA,-0.0435
2,GACGTAGA,-0.0256
3,AAGTTTTC,0.0919
4,AATCCATT,0.0189
5,AAACGGGT,0.319
6,CACGACTA,-0.0786
7,GACTTAGC,-0.147
8,AATACGTA,0.228
9,AAACGATT,0.42
10,CTTAACGA,0.432
11,AACTGGGC,-0.0689
12,GGGAACAA,0.143
13,CGTGTTCA,0.0358
14,GTCCCCCA,-0.157
15,TCAAACGA,0.452
16,ACGATGCT,0.283
17,AACCCGGC,0.11
18,ATTCGGAC,0.163
19,AGGCTTAA,-0.168
20,AGATAGCT,-0.0945
21,ACGTCGTC,0.175
22,CCCGTTTC,0.216

row,Sequence,PBM E-score
1,AACGATTG,0.384
2,GTTAACTA,0.106
3,CTAACGAC,0.282
4,CTCGGTTA,0.383
5,AGCTCAGG,-0.211
6,CACGAACG,0.312
7,GCTGCTAC,0.124
8,CCCTGGAC,-0.193
9,ACCTAGAG,-0.00033
10,ACCGACAT,0.217
11,AAGGAACG,0.458
12,AGGCCTGA,-0.274
13,AGTCCCAA,-0.193
14,GATATGCC,-0.108
15,CGGGAACG,0.456
16,ATGTCGTG,0.0288
17,ACACGGTG,-0.0453
18,ACCCTACG,-0.142
19,CCGGTAAG,0.0008
20,CAATACGA,0.403
